# Assay results as given in ChEMBL document CHEMBL4513216, “Probing the Open Global Health Chemical Diversity Library for Multistage-Active Starting Points for Next-Generation Antimalarials” (ACS Infect Dis, 2020).
# The whole screen tested about 69,000 compounds, of which about 8,600 (12%) showed an effect of 50% or more. The entries come from a sample that favours strong results as a whole.
# Tested on: Plasmodium berghei
# Test: Screen against P. berghei liver stage (PbLuc), transformed with Luciferase, at 10uM
# Format: functional, HepG2
# Conditions: tested at 10 uM
row,SMILES,INHIBITION [%]
1,c1cnc2c(CN3CCCCC3c3ccncn3)cnn2c1 (centres undefined),16.5
2,CCOC(=O)CCCc1ccc2c(c1)CC(=O)N2,3.4
3,Cc1nc(CSCCC(=O)NCCNC(=O)OC(C)(C)C)cs1,-30.7
4,CC(C)N(C)Cc1ncn2c1CN(S(=O)(=O)c1cccs1)CCC2,38.5
5,O=C(NCC(=O)N1CCCCC1)c1ccoc1,17.3
6,O=C(Nc1ccc(CCN2CCOCC2)cc1)C1CC1,6.35
7,CCc1noc(CN(CC(=O)N2CCCCC2)c2ccc(C)cc2)n1,50.1
8,NS(=O)(=O)N1CCc2ccc(NC(=O)Cc3ccccc3F)cc21,54.4
9,NC(=O)N1CCC2(CC1)CN(c1ncccn1)CCO2,25.2
10,O=S1(=O)CCN(CCCc2ccc(Cl)cc2)CC1,15
11,O=c1[nH]cnc2c1CCN(S(=O)(=O)c1ccc(OC(F)(F)F)cc1)C2,-10.1
12,CS(=O)(=O)c1ccc2c(c1)N(C(=O)Cc1cccc(F)c1)CCC2,30.9
13,CN(C)S(=O)(=O)N1CCCC(c2cccc(Cc3ccccc3F)n2)C1 (centres undefined),15.9
14,Cc1c(C(C)NCc2cnn(C)c2)cnn1-c1ccccc1 (centres undefined),43
15,CN1[C@@H]2CC[C@H]1CN(C(=O)c1sccc1S(N)(=O)=O)CC2,8.74
16,Cc1ccc(-c2noc(CN3CCc4cncnc4C3)n2)cc1,38.6
17,CN1CCCC1c1cc2cccnc2n1Cc1ccc(F)cc1 (centres undefined),30.85
18,CCOc1ccccc1N1CCN(C(=O)c2cc[nH]n2)CC1,44.1
19,COc1cc(CNCC(O)c2ccc(F)c(F)c2)cc2c1OCO2 (centres undefined),24
20,CN(C)CCC1CN(C(=O)c2cccc3c2OCC3)CCO1 (centres undefined),-15.1
21,O=C(c1ccc(CN2CCCCC2)cc1)N1CCCC1c1cccs1 (centres undefined),31
22,CCCOCC(=O)NS(=O)(=O)c1ccc2c(c1)OCCCO2,51.6

row,SMILES,INHIBITION [%]
1,O=C(NCc1cccnc1N1CCCC(O)C1)c1ccc2[nH]nnc2c1 (centres undefined),18.6
2,Cc1cccc(C(=O)NCCCN2CCc3ccccc3C2)c1C,21.5
3,CN(C)CCOCc1cncc2c1CCN(C(=O)c1cscn1)C2,49.4
4,CCN1C[C@H]2N(c3ncccn3)CCC[C@@]2(C(=O)NCC2CC2)C1,19.5
5,N#Cc1ccc(C(=O)N2C[C@H](OCc3cccnc3)[C@H]3COC[C@H]32)cc1,-5.31
6,Cn1nc(C(=O)NN2CCOCC2)c(Cl)c1C(F)(F)F,-23
7,Cc1ccc(CNC2CC3(CCN(CCO)CC3)c3ccccc32)s1 (centres undefined),60.2
8,Cc1ccc(-c2nc(CN3CCOC(CN(C)C)C3)co2)cc1 (centres undefined),58.5
9,CCOCC1CN(CCOCc2ccccc2)Cc2c1cnn2C (centres undefined),-14.3
10,CC(=O)N1CCN(C(=O)Nc2ccc(Cl)cc2)[C@H]2CS(=O)(=O)C[C@H]21,12.6
11,CN(Cc1ccc(C2CC(=O)Nc3cc4[nH]ncc4cc32)o1)S(C)(=O)=O (centres undefined),70.2
12,CN1CCC2(CC1)CN(C(=O)c1ccncc1)Cc1ccccc12,57.9
13,O=C(CSc1ccncc1)NC1CC(=O)N(CCc2ccccc2)C1 (centres undefined),-15.9
14,CC(C)(C)c1nc(CN2CCOC(Cn3cncn3)C2)cs1 (centres undefined),44.3
15,Cc1cccc(CN2CCO[C@@H]3CC(COc4ccccn4)C[C@H]32)n1 (some centres undefined),35.5
16,CC(C)(CO)NCc1ccc(OCc2ccc3c(c2)OCCO3)cc1,13.5
17,Nc1nc2c(c(N3CCC(CCn4cccn4)CC3)n1)CCNCC2,31.4
18,CN1CCCC(c2nccnc2-c2cccc(C(F)(F)F)c2)C1 (centres undefined),19.64
19,Cc1cnn(CCNCc2ccc(S(C)(=O)=O)cc2)c1,-13.1
20,CCCC(=O)N1CCC(O)(Cn2c(CC)nc3ccccc3c2=O)CC1,41.5
21,CCN(CC1CN(Cc2cccc(C#N)c2)CCO1)c1cccnn1 (centres undefined),58.5
22,O=C(O)c1ccccc1-c1ccc(CNC(=O)C2CCOCC2)cc1,56.6

row,SMILES,INHIBITION [%]
1,CC(Cn1ccnc1)NC(=O)N1CCN(Cc2cccnc2)CC1 (centres undefined),31.8
2,CC(C)N1CCC(Cc2cncc(-c3ccccc3C(=O)O)n2)C1 (centres undefined),15.9
3,Cc1ccoc1C(=O)N1CCO[C@H]2[C@H](OCCN(C)C)CC[C@@H]21,22.4
4,O=C(C1CC1)N1CCC(Nc2nc(O)cc(-c3ccsc3)n2)CC1,-5.78
5,COc1ccccc1C(=O)N1CC(=O)N(C2CCCCC2)CC(O)C1 (centres undefined),50.2
6,Cc1ccccc1-c1cncc(C2CCN(C(C)C)CC2)n1,32.8
7,Cn1cc(C(=O)NC[C@@H]2OC[C@H]3CN(S(C)(=O)=O)CC[C@H]32)cn1,18.5
8,C[C@]1(O)CCN(Cc2c[nH]cn2)C[C@@H]1Oc1cccc(F)c1,32.3
9,O=C(c1cn(CC(=O)N2CCCC2)c2ccccc12)C1CC1,71.7
10,COCC(=O)NCc1cc(=O)n2c(n1)CN(Cc1nccs1)CCC2,44.8
11,CC(=O)N1CCCN(C(=O)NCCOc2ccc3c(c2)CCC3)CC1,35.15
12,CCc1nccn1-c1cncc(C2CCCN2Cc2ccc(F)cc2)n1 (centres undefined),31.1
13,COCCN1CCO[C@H]2CCN(C(=O)c3cccs3)CC[C@@H]21,-18.3
14,O=C(NCC1Cn2nnc(-c3ccoc3)c2CO1)c1ccc[nH]1 (centres undefined),27.4
15,Cc1cccc2c1nc1n2[C@@H](CNC(=O)c2ccccn2)COC1,37.4
16,c1ccc(C2CN(C3CC3)CC3(CCN(Cc4ncc[nH]4)CC3)C2)cc1 (centres undefined),53.3
17,Cc1cc(NC2CCC(=O)N(C)C2)n2nccc2n1 (centres undefined),-41.8
18,CCc1nccn1C1CCCN(C(=O)c2ccc(-n3ccnc3)cc2)C1 (centres undefined),33.3
19,Cc1ccccc1CS(=O)(=O)CC(=O)NCc1ccccc1F,-15.8
20,CNC(=O)Cc1ccccc1NC(=O)C1CCCC1,42.6
21,CC(c1nc(-c2cccnc2)no1)N(C)CCCOc1ccccc1 (centres undefined),18.5
22,Cc1cc(C)n(CCC(=O)N2CCCC(n3cncn3)C2)n1 (centres undefined),64.7

row,SMILES,INHIBITION [%]
1,CCc1ccsc1C(=O)NC(C#N)CC (centres undefined),30.9
2,NC(=O)NC(=O)CCN1CCCC1c1cccc2c1OCCO2 (centres undefined),27.7
3,Cc1nc(C)n(CC2CN(CC(=O)Nc3nccs3)CCO2)n1 (centres undefined),30.1
4,CCc1nc2n(n1)CC(NCc1nc3ccccc3o1)CC2 (centres undefined),11.9
5,Cc1ccc(C(=O)N2CCn3c(COCC4CC4)cnc3C2C)nc1 (centres undefined),39.3
6,CN(C)C(=O)N1Cc2nnn(CC3CC3)c2C(COCC2CC2)C1 (centres undefined),-0.284
7,CCCc1noc(CN2CCOCC2C)n1 (centres undefined),65.6
8,CC(C)NC(=O)[C@H]1CCS(=O)(=O)[C@@H]2CN(c3ncc(F)cn3)C[C@H]12,-13
9,CC1COCCN1C(=O)Cc1cc(Cl)c2c(c1)OCCCO2 (centres undefined),0.348
10,NC(=O)N1CCCC(C(=O)N2CCN(c3nsc4ccccc34)CC2)C1 (centres undefined),35.8
11,O=C1c2cccnc2OC(CN2CCOCC2)CN1C1CCC1 (centres undefined),-10.3
12,Cn1cncc1-c1nnc([C@H]2CCN(C3CCOCC3)C2)o1,4.61
13,CCC(=O)N1CCC2(COCc3cnc(NCc4ccco4)nc32)C1 (centres undefined),6.55
14,O=C(NCCCNC(=O)c1cccc(O)c1)Nc1ccc(F)cc1F,-4.74
15,O=C(C1CC1)N1C[C@@H](F)[C@@H](OCc2nc3ccccc3[nH]2)C1,7.85
16,CN(C)c1ncc(-c2cc(C(=O)NCCO)n(CC3CC3)c2)cn1,26.3
17,O=C(NCCc1cccnc1)Nc1cc(C(F)(F)F)c[nH]c1=O,-12.6
18,CSCC[C@@H](CO)Nc1ccc(-c2nc(-c3ccccc3C)no2)cn1,36.5
19,CCc1nc2c(NCC3COc4cc(OC)ccc4C3)ncnc2o1 (centres undefined),67.7
20,COc1ccc(CNC(=O)C2=NN(c3ccc(C)cc3)C(=O)CN2)cc1,79.5
21,CCCOC(C)Cn1ccc2[nH]c(=O)c(C#N)cc2c1=O (centres undefined),71.8
22,Cc1nccc(CN2CC[C@H](Oc3cccc(F)c3)[C@@](C)(O)C2)n1,38.7

row,SMILES,INHIBITION [%]
1,OCCN1CCC2(CC1)CC(NCc1ccccn1)c1ccccc1O2 (centres undefined),33
2,COCCOC1CCN(C(C(=O)O)c2ccc3c(c2)OCO3)CC1 (centres undefined),14.9
3,CCn1c(C)cc(C(=O)N2CCCC(C(=O)c3nccn3C)C2)c1C (centres undefined),-1.09
4,O=C(c1ccccc1OC1CCCC1)N1CCCC(n2cncn2)C1 (centres undefined),49.8
5,Cc1nc(C(=O)N2CCCC2c2cnn(C)c2)ccc1C#N (centres undefined),13.3
6,COc1cccc(OCCNS(C)(=O)=O)c1,-0.614
7,Clc1ccccc1-c1cc(CNc2ncnc3c2CCNCC3)no1,88.2
8,CCCc1nc(CN2CCN(CC(O)c3ccccc3)CC2)no1 (centres undefined),34.5
9,Cc1cccc(CN2CCc3ncnc(Oc4cccnc4)c3CC2)n1,18.5
10,O=C(c1nn[nH]c1Nc1cccc(Cl)c1)N1CCSCC1,8.38
11,Cc1csc(CN2CC[C@H]3C[C@@H](c4nc(C)no4)O[C@@H]3C2)n1,-11.6
12,Cc1cc(C(=O)NCC(C)N2CCc3ccccc32)on1 (centres undefined),-25.9
13,CCCN1CCc2c(C(=O)N(C)Cc3ccccn3)nn(C)c2C1,55.6
14,O=C(NCc1ccco1)[C@@]12CCO[C@@H]1CCN(c1ncccn1)C2,27.6
15,CCc1ncncc1C(=O)N1CCCN(Cc2ccc(C#N)cc2)CC1,19.6
16,CC(Cn1cccn1)NCc1nc(-c2ccccn2)no1 (centres undefined),-62.7
17,CN(Cc1ccccn1)C(=O)c1nn(C)c2c1CCN(CC1CC1)C2,48.2
18,Fc1cccc(Cl)c1CNCCOc1ccccn1,27
19,c1cnc(N2CCC3(CCN(Cc4cccnc4)CC3)CC2)nc1,61.4
20,CN(Cc1cnn(C)c1)C(=O)c1ccc(=O)n(C)n1,-19.7
21,COc1ccc(C(C)NCc2c[nH]nc2C)cc1Br (centres undefined),43.9
